N370S GC mod: N370S glucocerebrosidase modulation, Gaucher chaperone candidate | hit rate 0.092% among 330,000 | Potency, µM (top dose mostly 59.4 µM), actives largely listed as inhibitors | N370S GC spleen homogenate, 4MU-glucoside fluorescence | AID 2101
GLA inh pH 4.5: blocks human alpha-galactosidase A at pH 4.5; purified enzyme, 4-MU-alpha-Gal fluorescence, pH 4.5; activity change, negative = inhibition, % at 105 µM; 230,000 tested, under 10 active; P06280; AID 1467
GAA spleen mod: inhibits or activates alpha-glucosidase in human spleen homogenate; AID 2112; hit rate 0.006% among 240,000; Potency, µM (top dose mostly 79.9 µM), actives largely listed as inhibitors; P10253; human spleen homogenate, 4-MU-alpha-glucoside fluorescence
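Compounds were titrated against alpha-glucosidase in spleen homogenate at pH 5.0, with 1 mM 4-methylumbelliferyl substrate for 40 min at 37 C. Reactions were quenched with pH 10 NaOH/glycine and fluorescence measured.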
GAA inhib: alpha-glucosidase (human) inhibition; purified human GAA, 4-MU-alpha-glucoside fluorescence; AID 1466; Potency, µM (series often up to 76.9 µM), actives largely listed as inhibitors; hit rate 0.005% among 200,000
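Human alpha-glucosidase, 4 nM, pre-mixed with test compounds before 400 uM 4-methylumbelliferyl substrate; 20 min room temperature at pH 5.0. Fluorescence read after pH 10 stop; AC50 values from Hill-equation fits.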
GAA glycogen: GAA glycogen-cleavage inhibition or activation | recombinant GAA, glycogen substrate, Amplex Red glucose oxidase fluorescence | Potency, µM (highest dose often 76.4 µM), most hits filed as inhibitors | hit rate 0.38% among 300,000 | P10253;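 also: the screen sought inhibitors and activators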
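qHTS, 1536-well; enzyme 4 nM final; cpd up to 77 uM; substrate bovine liver glycogen 30 ug; 50 mM citrate/phosphate pH 5.0, 0.01% Tween-20; 37 C, 40 min; Amplex Red detection 45 min RT; Hill fit → AC50.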
GLA spleen mod: inhibitors or activators of human alpha-galactosidase in spleen homogenate | AID 2107 | human spleen homogenate, 4MU-alpha-Gal fluorescence, 40 min | hit rate 0.008% among 240,000 | P06280 | Potency, µM (top dose mostly 80 µM), most hits filed as inhibitors
Target sequence (P06280 32-429 limits assumed): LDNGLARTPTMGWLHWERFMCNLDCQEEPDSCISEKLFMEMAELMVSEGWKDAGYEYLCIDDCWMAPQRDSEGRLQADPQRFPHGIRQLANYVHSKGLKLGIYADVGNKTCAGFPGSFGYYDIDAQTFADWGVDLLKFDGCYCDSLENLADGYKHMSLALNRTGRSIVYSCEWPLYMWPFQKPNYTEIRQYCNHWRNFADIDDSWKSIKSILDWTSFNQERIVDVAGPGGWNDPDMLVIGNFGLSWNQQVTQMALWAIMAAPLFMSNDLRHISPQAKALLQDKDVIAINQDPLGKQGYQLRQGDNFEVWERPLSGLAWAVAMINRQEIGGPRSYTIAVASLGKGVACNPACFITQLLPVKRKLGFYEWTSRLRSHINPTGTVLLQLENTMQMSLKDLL
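qHTS titration in buffer at pH 5.0. Alpha-galactosidase activity in spleen homogenate was measured via 4-methylumbelliferone release from 1 mM fluorogenic substrate after 40 min at 37C and a pH 10 stop. AC50 came from Hill fits of control-normalized data.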
Numbers stand for hits; i = inactive; ? = inconclusive; nt = no result given; [ ] = remark or other dose. An excerpt weighted towards active compounds, which were near 0.43% of everything screened. Calls follow the shape of the dose curve; as a rule, active = well fitted curve in the direction sought with a large enough effect; inconclusive = small, poorly fitted or top-dose-only effect, or another doubt; inactive = no such curve, though single readings can be large; an effect the other way counts as inactive or inconclusive.

SMILES | N370S GC mod | GLA inh pH 4.5 | GAA spleen mod | GAA inhib | GAA glycogen | GLA spleen mod
Cc1ccc(CNc2nc(C)nc3sc4c(c23)CCC4)cc1 | i | i | i | i | i | i
O=C1NN(c2ccccc2)C(=O)/C1=C\c1cccc(OC(=O)c2cccs2)c1 | nt | i | i | i | 20µM | i
COc1ccccc1N1CCN(/N=C/c2ccc(O)c(O)c2)CC1 | i | i | i | i | 2.8µM | i
COc1ccc(N=Cc2sc(O)c3ccccc23)cc1 | i | i | i | i | 20µM | i
Cc1cc(-c2ccccc2)nc2[nH]n(-c3ccccc3)c(=O)c12 | i | i | i | i | 35µM | i
COc1ccc(S(=O)(=O)Nc2c(C(=O)O)[nH]c3ccccc23)c(OC)c1 | i | i | i | i | 3.5µM | i
O=C(NCc1cccnc1)NC1(C(F)(F)F)Oc2ccccc2O1 | i | i | i | i | 24.9µM | ?
NC(N)=N/N=C/c1ccccc1 | i | i | i | i | i | i
C=CCOCC1CN2C(CCC(C)C2c2ccc(Br)cc2)C(=O)O1 (centres undefined) | i[12.8 µM] | nt | i[17.4 µM] | nt | nt | i[17.5 µM]
COc1ccc(CC(=O)NCc2nnc(SCC(=O)c3ccc(OC)cc3)n2C)cc1 | i | i | i | i | i | i
COc1cc(N(C)C)cc(CN(C)CCc2ccc([N+](=O)[O-])cc2)c1O | i | nt | i | nt | nt | i
CCCC[C@@H](C)/C=C(C)/C=C(\C)C(=O)NC1=C[C@@](O)(/C=C/C=C/C=C/C(=O)NC2=C(O)CCC2=O)[C@@H]2O[C@@H]2C1=O | i | nt | i | nt | nt | i
CCNC(=S)N/N=C(\C)c1ccc2ccccc2c1OC(F)F | i | i | i | i | 50µM | i
COc1ccc(N=Cc2c(O)c3ccccc3n2C(C)=O)cc1 | i | i | i | nt | i | i
Cc1ccc2[nH]c(-c3ccc(F)cc3F)cc(=O)c2c1 | i | i | i | nt | nt | i
Oc1ccc(/C=N/NC(=S)N/N=C/c2ccc(O)cc2)cc1 | i | i | i | i | 3.5µM | i
CCCn1c(C(CO)Nc2nc(-c3cccc(Br)c3)cs2)nc2ccccc21 (centres undefined) | 1.8µM | nt | nt | nt | i | nt
COc1ccc(C(=O)N2CCN(Cc3cc(OC)c(O)c(OC)c3)CC2)cc1OC | i | i | i | i | 20µM | i
COc1ccc2[nH]c(C(=O)O)c(NS(=O)(=O)c3ccc(OC)c(OC)c3)c2c1 | i | i | i | i | 4µM | i
Cc1ccc(OCc2ccc(-c3nc(C#N)c(N4CCN(c5cccc(Cl)c5)CC4)o3)o2)cc1 | nt | nt | nt | nt | i | nt
COc1cc(/C=N\NC(=O)c2c(C)nc3cc(C)ccn23)ccc1O | ? | i | ? | i | 11µM | i
Cc1ccc(N(CC(=O)Nc2ccc(Br)c(C)c2)S(=O)(=O)c2c(C)[nH]c(=O)[nH]c2=O)cc1 | 11.2µM | nt | nt | nt | i | nt
CCOc1cc(/C=C/c2cc(C(F)(F)F)[nH]c(=O)n2)ccc1O | i | i | i | i | 7.9µM | i
O=C1Cc2cc(S(=O)(=O)N3CCN(c4ccc(C(F)(F)F)cc4)CC3)ccc2N1 | nt | nt | nt | nt | i | nt
CO[C@@H]1COC(=O)CC=C[C@@H](C)[C@@H]2C=C[C@@H](O)[C@@H](COC(=O)C/C=C\[C@H]1C)O2 | i[12.8 µM] | nt | i[17.4 µM] | nt | nt | i[17.5 µM]
SMILES | N370S GC mod | GLA inh pH 4.5 | GAA spleen mod | GAA inhib | GAA glycogen | GLA spleen mod
Cc1noc(C)c1S(=O)(=O)N(CC(=O)Nc1ccc(C(F)(F)F)cc1)c1ccc(C(C)C)cc1 | nt | nt | nt | nt | i | nt
NC(N)=N/N=C/c1ccc(OCc2ccccc2Cl)cc1 | 22µM | i | i | i | i | i
OC(COC(c1ccccc1)c1ccccc1)CN1CCc2ccccc2C1 (centres undefined) | i | i | i | i | i | i
CCN1CCCc2cc(CN(CCN3CCOCC3)C(=S)Nc3ccc(OC)c(OC)c3)ccc21 | i | i | i | i | ? | i
O=C(COc1ccccc1C(=O)N/N=C\c1ccc(O)c(O)c1)N/N=C/c1ccc(O)c(O)c1 | i[12.8 µM] | i | i | i | 3.1µM | i
COc1ccc(CNc2nc(-c3ccoc3)nc3ccccc23)c(OC)c1 | 14µM | i | i | nt | nt | i
CCc1c(C)c(C#N)c2nc3ccccc3n2c1Nc1c(C)n(C)n(-c2ccccc2)c1=O | i | i | i | i | 25µM | i
Cc1ccc2c(C(=O)CNc3nncs3)c(C)[nH]c2c1 | i | i | i | i | 28µM | i
C#CCOCCOCCOCCNc1nc(N2CCN(C(=O)CCCCCCCCCCNC(=O)[C@H]([C@@H](C)CC)n3cc(CCCCCN)nn3)CC2)nc(N2CCN(C(=O)CCCCCCCCCCNC(=O)[C@@H]([C@H](C)CC)n3cc(CCCCCN)nn3)CC2)n1 | 18µM | nt | nt | nt | nt | nt
Cc1cc(Nc2c(C)n(C)n(-c3ccccc3)c2=O)n2c(nc3ccccc32)c1C#N | i | i | i | i | 14µM | i
CCCc1cc(Nc2c(C)n(C)n(-c3ccccc3)c2=O)n2c(nc3ccccc32)c1C#N | i | i | i | ? | 14µM | i
CC(C)CNC(=O)NC1(C(F)(F)F)Oc2ccccc2O1 | i | i | i | i | i | i
COc1cc(-c2nnc(SCc3cc(=O)oc4cc(O)c(O)cc34)o2)cc(OC)c1OC | i | i | i | i | 15.8µM | i
CCCCN(C)CCNC(=O)c1cc2c(=O)n(C)c3ccccc3c2n1C | nt | nt | nt | nt | i | nt
COc1ccc2c(c1)C(c1ccccc1C)CC(=O)O2 (centres undefined) | i | i | i | nt | nt | i
O=C(COc1ccccc1[N+](=O)[O-])N/N=C/c1ccc(O)c([N+](=O)[O-])c1 | i | i | i | i | i | i

Screening data: PubChem BioAssay, National Center for Advancing Translational Sciences (NCATS)
